Assay results: PubChem BioAssay AID1159580 (chemical genetic matrix, 2015)
Where “and” joins values, the source holds several entries; their conditions need not be identical. Identical values can stand only once. The whole screen tested about 5,500 compounds, of which about 2,000 (36%) were called active. Not shown: some 18% with an inconclusive outcome. Rule as the data show it: active = normalized growth mostly below about 0.91 (no sharp cut-off); inconclusive = no clear call, values can overlap the other calls; inactive = mostly above about 0.92. This is one part of the list.

Assay: chemical genetic growth profiling, strain panel (AID 1159580);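 also: tested at 20 µM; growth read once vehicle control cultures reached saturation at 30 °C; 1 = growth at the plate median or of vehicle wells; lower values mean less growth of the strain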
Conditions: S. cerevisiae deletion strains, growth OD

Measured: normalized growth

O=C1C(Cl)=C(Cl)C(=O)C(Cl)=C1Cl
active: locus YAL013W, strain DEP1, stronger effect = lower value 0.483 | locus YAL021C, strain ccr4, stronger effect = lower value 0.883 | locus YAL026C, strain drs2, stronger effect = lower value 0.831 | locus YBR009C, strain hhf1, stronger effect = lower value 0.843 | locus YBR021W, strain FUR4, stronger effect = lower value 0.293 | locus YBR279W, strain paf1, stronger effect = lower value 0.929 | locus YCL011C, strain gbp2, stronger effect = lower value 0.865 | locus YDL035C, strain GPR1, stronger effect = lower value 0.525 | locus YDL074C, strain BRE1, stronger effect = lower value 0.531 | locus YDL134C, strain PPH21, stronger effect = lower value 0.499 | locus YDL185W, strain tfp1, stronger effect = lower value 0.118 | locus YDL192W, strain arf1, stronger effect = lower value 0.239 | locus YDR101C, strain arx1, stronger effect = lower value 0.881 | locus YDR150W, strain NUM1, stronger effect = lower value 0.79 | locus YDR162C, strain NBP2, stronger effect = lower value 0.384 | locus YDR318W, strain mcm21, stronger effect = lower value 0.181 | locus YDR388W, stronger effect = lower value 0.164 | locus YDR392W, strain spt3, stronger effect = lower value 0.686 | locus YDR502C, strain sam2, stronger effect = lower value 0.61 | locus YEL003W, strain gim4, stronger effect = lower value 0.881 | locus YEL061C, strain CIN8, stronger effect = lower value 0.711 | locus YER015W, strain faa2, stronger effect = lower value 0.878 | locus YER110C, stronger effect = lower value 0.704 | locus YER155C, strain BEM2 (second series), stronger effect = lower value 0.763 | locus YER155C, strain BEM2, stronger effect = lower value 0.509 | locus YER167W, strain BCK2, stronger effect = lower value 0.198 | locus YFR010W, strain ubp6, stronger effect = lower value 0.891 | locus YGL078C, strain dbp3, stronger effect = lower value 0.077 | locus YGL086W, strain mad1, stronger effect = lower value 0.252 | locus YGL248W, strain PDE1, stronger effect = lower value 0.502 | locus YGR078C, strain PAC10, stronger effect = lower value 0.226 | locus YGR135W, strain pre9, stronger effect = lower value 0.335 | locus YGR229C, strain SMI1, stronger effect = lower value 0.0849 | locus YGR252W, strain gcn5, stronger effect = lower value 0.195 | locus YHR013C, strain ard1, stronger effect = lower value 0.829 | locus YHR027C, strain rpn1, stronger effect = lower value 0.904 | locus YHR030C, strain SLT2, stronger effect = lower value 0.281 and 0.105 | locus YHR079C, strain IRE1 (second series), stronger effect = lower value 0.91 | locus YHR079C, strain IRE1, stronger effect = lower value 0.129 | locus YHR094C, strain hxt1, stronger effect = lower value 0.614 | locus YHR129C, strain ARP1, stronger effect = lower value 0.655 | locus YHR200W, strain rpn10, stronger effect = lower value 0.27 | locus YIL066C, strain RNR3, stronger effect = lower value 0.634 | locus YIL073C, strain SPO22, stronger effect = lower value 0.5 | locus YIL125W, strain kgd1, stronger effect = lower value 0.0634 | locus YIR030C, strain dcg1, stronger effect = lower value 0.85 | locus YJL095W, strain BCK1, stronger effect = lower value 0.724 and 0.122 | locus YJL164C, strain tpk1, stronger effect = lower value 0.892 | locus YJL166W, strain qcr8, stronger effect = lower value 0.871 | locus YJL168C, strain set2, stronger effect = lower value 0.8 | locus YJR043C, strain POL32, stronger effect = lower value 0.671 | locus YJR066W, strain TOR1, stronger effect = lower value 0.0486 | locus YJR075W, strain HOC1, stronger effect = lower value 0.566
inactive: locus YAL030W, strain snc1, stronger effect = lower value 0.986 | locus YBL061C, strain skt5, stronger effect = lower value 0.994 | locus YBR023C, strain chs3, stronger effect = lower value 0.927 | locus YBR171W, strain sec66, stronger effect = lower value 0.967 | locus YBR229C, strain ROT2, stronger effect = lower value 0.979 | locus YBR231C, strain swc5, stronger effect = lower value 0.96 | locus YCL016C, strain dcc1, stronger effect = lower value 0.919 | locus YCL029C, strain bik1, stronger effect = lower value 0.929 | locus YCL069W, strain vba3, stronger effect = lower value 0.985 | locus YCR088W, strain abp1, stronger effect = lower value 0.949 | locus YDL005C, strain med2, stronger effect = lower value 1 | locus YDL040C, strain nat1, stronger effect = lower value 0.976 | locus YDL101C, strain DUN1, stronger effect = lower value 0.941 | locus YDR001C, strain nth1, stronger effect = lower value 0.991 | locus YDR069C, strain doa4, stronger effect = lower value 0.92 | locus YDR137W, strain rgp1, stronger effect = lower value 0.978 | locus YDR159W, strain sac3, stronger effect = lower value 1.03 | locus YDR195W, strain ref2 0.894 | locus YDR297W, strain sur2, stronger effect = lower value 0.997 | locus YDR334W, strain swr1, stronger effect = lower value 0.98 | locus YDR335W, strain msn5, stronger effect = lower value 0.963 | locus YEL037C, strain rad23, stronger effect = lower value 0.99 | locus YEL061C, strain CIN8 (second series), stronger effect = lower value 0.954 | locus YER016W, strain bim1, stronger effect = lower value 0.979 | locus YER111C, strain swi4, stronger effect = lower value 0.993 | locus YGL167C, strain pmr1, stronger effect = lower value 0.982 | locus YGL173C, strain kem1, stronger effect = lower value 0.958 | locus YGL227W, strain vid30, stronger effect = lower value 0.997 | locus YGL240W, strain doc1, stronger effect = lower value 0.99 | locus YGL253W, strain hxk2, stronger effect = lower value 0.993 | locus YHR142W, strain chs7, stronger effect = lower value 0.928 | locus YJL092W, strain hpr5, stronger effect = lower value 0.94 | locus YJL095W, strain BCK1 (second series), stronger effect = lower value 0.978 | locus YJL115W, strain asf1, stronger effect = lower value 0.979 | locus YJL129C, strain trk1, stronger effect = lower value 1 | locus YJL134W, strain LCB3, stronger effect = lower value 0.937 | locus YJL154C, strain vps35, stronger effect = lower value 0.984 | locus YJL187C, strain SWE1 (second series), stronger effect = lower value 0.982
